High-throughput results from PubChem.
An excerpt weighted towards active compounds, which were near 18% of everything screened.
TDP1 inh: qHTS Assay for Inhibitors of Tyrosyl-DNA Phosphodiesterase (TDP1); Tyrosyl-DNA phosphodiesterase 1 (Homo sapiens), Q9NUW8; recombinant TDP1, AlphaScreen DNA substrate cleavage; Potency, µM (series often up to 130 µM), for the others: at the top dose activity change, negative = inhibition, usual class: inhibitors; actives 0.28% (n = 350,000); AID 485290, 2010; further: potency means the concentration at half of the fitted maximal effect; nearly all actives have a fitted effect of over 40% in size
Target sequence (Q9NUW8 whole entry, looked up): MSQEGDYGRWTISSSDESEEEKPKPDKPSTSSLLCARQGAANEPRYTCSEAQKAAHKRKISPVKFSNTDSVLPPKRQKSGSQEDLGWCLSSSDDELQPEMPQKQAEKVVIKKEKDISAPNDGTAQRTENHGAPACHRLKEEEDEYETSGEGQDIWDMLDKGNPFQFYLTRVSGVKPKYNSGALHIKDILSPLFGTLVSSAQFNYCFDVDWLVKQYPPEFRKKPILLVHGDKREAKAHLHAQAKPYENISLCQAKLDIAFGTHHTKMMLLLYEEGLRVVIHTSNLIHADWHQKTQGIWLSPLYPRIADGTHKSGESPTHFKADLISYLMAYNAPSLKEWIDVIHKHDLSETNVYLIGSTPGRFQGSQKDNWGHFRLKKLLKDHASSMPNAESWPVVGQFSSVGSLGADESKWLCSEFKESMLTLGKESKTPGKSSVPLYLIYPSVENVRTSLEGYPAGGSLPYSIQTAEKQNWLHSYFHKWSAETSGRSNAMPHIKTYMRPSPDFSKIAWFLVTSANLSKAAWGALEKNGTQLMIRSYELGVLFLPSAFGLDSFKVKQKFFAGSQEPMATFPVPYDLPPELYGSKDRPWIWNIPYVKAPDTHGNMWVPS
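Compounds were preincubated with Tdp1 (1 nM final) for 15 min at room temperature before substrate (15 nM final) started a 5 min reaction; beads (10 ug/ml final) were then added for 10 min before AlphaScreen detection.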
Six1-Eya2 blk: qHTS Assay for Inhibitors of the Six1/Eya2 Interaction; actives 0.56% (n = 360,000); Homeobox protein SIX1 (Homo sapiens) + Protein phosphatase EYA2 (Homo sapiens), …; AlphaScreen GST-Six1/His-Eya2 binding, biochemical; stronger effect = lower value; activity change, % (test concentration not listed); in the data active means activity change below about -65%; inconclusive means mostly about -30% to -63%
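GST-Six1 + His-Eya2 (5X stock: 250/500 nM); Tris pH 8.0, 300 mM NaCl, 0.05% BSA, 0.02% Tween 20; GSH donor/Ni acceptor beads; 1 h 37 °C dark; AlphaScreen readout.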
TDP1 cell CPT: qHTS for Inhibitors of human tyrosyl-DNA phosphodiesterase 1 (TDP1): qHTS in cells in presence of CPT; chicken DT40 Tdp1-/-;hTDP1 cells + 20 nM CPT, ATP luminescence, 48 h; Potency, µM (highest dose often 46.2 µM), for inactives: at the highest dose activity change, negative = growth inhibition, hits mostly inhibitors; actives 12% (n = 420,000); AID 686979, 2013; further: potency means the concentration at half of the fitted maximal effect; nearly all actives have a fitted effect of over 55% in size
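Chicken DT40 Tdp1-/- cells complemented with human TDP1, 400 cells/well, exposed to compounds plus 20 nM camptothecin for at least 48 h at 37 C; viability read as ATP content by CellTiter-Glo luminescence.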
DT40 TDP1 no CPT: qHTS for Inhibitors of human tyrosyl-DNA phosphodiesterase 1 (TDP1): qHTS in cells in absence of CPT; DT40 Tdp1-/- hTDP1 cells, no CPT, ATP luminescence, 48 h; Potency, µM (titrated, usually from 46.2 µM), for inactives: at the highest dose activity change, negative = growth inhibition, usual class: inhibitors; actives 15% (n = 420,000); further: potency means the concentration at half of the fitted maximal effect; nearly all actives have a fitted effect of over 55% in size
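Growth kinetics read by CellTiter-Glo luminescence after ≥48 hr at 37 °C. Cells: DT40 Tdp1-/- stably carrying human TDP1, 400 per well, compound exposure in the absence of CPT (DMSO vehicle).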
IL-1B inflam inh: qHTS for Inhibitors of Inflammasome Signaling: IL-1-beta AlphaLISA Primary Screen | THP-1 LPS/ATP IL-1B secretion, AlphaLISA, 16 h; stronger effect = lower value | activity change, % at 57.5 µM | actives 4.7% (n = 360,000); in the data active means activity change below about -50%; inconclusive means mostly about -30% to -49%
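THP-1 cells pretreated 1 hr with compounds (up to 57.5 uM final), then stimulated with LPS (250 ng/mL final) plus ATP (1.25 mM final); secreted IL-1B measured by AlphaLISA after 16 hr, decreased signal indicating inhibition.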
CtBP-E1A blk: qHTS Assay for Inhibitors of the CtBP/E1A Interaction; CtBP / adenovirus E1A interaction (AlphaScreen); AlphaScreen GST-E1A/His-CtBP binding, 1536-well; stronger effect = lower value; activity change, % (no concentration beside the values); actives 0.49% (n = 340,000); AID 651724, 2012; in the data active means activity change below about -65%; inconclusive means mostly about -30% to -63%
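In 5 uL wells, 23 nL compound meets equimolar GST-E1A and His-CtBP (5X stock 125 nM each) for 2 h, 37 °C. Beads (5X, 50 ug/mL) then 1 h, 37 °C, dark.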
* marks the source's active call; other numbers are inactive results; [ ] = another dose, or the depositor's remark. Unless noted, the call rests on the fitted dose curve; in most records, active means well fitted curve in the direction sought with a large enough effect; inconclusive means small, poorly fitted or top-dose-only effect, or another doubt; inactive means no such curve, though single readings can be large; an effect the other way counts as inactive or inconclusive. On the % scale 0 is the no-effect control and ±100 the full control effect.

Results for CC(C)CC1C(=O)N(Cc2cn(Cc3ccco3)nn2)CCS(=O)(=O)N1Cc1ccc(-c2cccc(N(C)C)c2)cc1 (centres undefined) ?
Six1-Eya2 blk: -11.5; TDP1 cell CPT: inconclusive; DT40 TDP1 no CPT: 13µM*; IL-1B inflam inh: -0.2; CtBP-E1A blk: -17.4

Results for C(=N\N1CCN(Cc2ccccc2)CC1)/c1ccc(-c2ccccc2)cc1 ?
TDP1 inh: -10.3%; Six1-Eya2 blk: 3.5; TDP1 cell CPT: -29.7%; DT40 TDP1 no CPT: inconclusive; IL-1B inflam inh: -0.9

How did CCOc1ccc2nc(N(CCN(C)C)C(=O)/C=C/c3cccs3)sc2c1 do in these assays?
TDP1 inh: 5.8%; Six1-Eya2 blk: -9.5; TDP1 cell CPT: inconclusive; DT40 TDP1 no CPT: 23.1µM*; IL-1B inflam inh: -71.3*

Results for Cc1ccc2c(=O)cc(C(=O)N(Cc3ccccc3Cl)C3CCS(=O)(=O)C3)oc2c1 (centres undefined) ?
TDP1 inh: 2.5%; TDP1 cell CPT: -27.2%; DT40 TDP1 no CPT: inconclusive

How did Cc1cc2nc(/C=C/c3nc4cc(C)c(C)cc4[nH]3)[nH]c2cc1C do in these assays?
TDP1 inh: -8.9%; Six1-Eya2 blk: -2.1; TDP1 cell CPT: 1.3%; DT40 TDP1 no CPT: -21.3%; IL-1B inflam inh: 2.7

What do the screens show for `Cc1ccc(NC(=O)c2ccccc2F)c(NC(=O)c2ccccc2F)c1`?
Six1-Eya2 blk: -1.1; TDP1 cell CPT: inconclusive; DT40 TDP1 no CPT: inconclusive; IL-1B inflam inh: -7.5; CtBP-E1A blk: -15.2

How did O=C(NCc1ccc(F)cc1)c1cc(S(=O)(=O)N2CCCCC2)ccc1N1CCOCC1 do in these assays?
TDP1 inh: 0.1%[56.1 µM]; Six1-Eya2 blk: 4.6; TDP1 cell CPT: inconclusive; DT40 TDP1 no CPT: inconclusive; IL-1B inflam inh: 31.4

What do the screens show for `S=c1[nH]nc(-c2ccc(Br)cc2)n1-c1ccc2c(c1)OCCO2`?
TDP1 inh: 7.1%; Six1-Eya2 blk: -6.6; TDP1 cell CPT: inconclusive; DT40 TDP1 no CPT: 18.4µM*; IL-1B inflam inh: 44.2; CtBP-E1A blk: 2.9

What do the screens show for `Cn1c(SCC(=O)Nc2ccccc2Oc2ccccc2)nnc1C1CC1`?
TDP1 inh: -0.2%; Six1-Eya2 blk: 0.1; TDP1 cell CPT: 3.2%; DT40 TDP1 no CPT: 8.8%; IL-1B inflam inh: -4.9; CtBP-E1A blk: -0.6

What do the screens show for `Cc1ccc(C(=O)Nc2ccc(-c3cn4cccnc4n3)cc2)cc1C`?
TDP1 inh: 6.4%; TDP1 cell CPT: inconclusive; DT40 TDP1 no CPT: inconclusive

How did CCN(CC)S(=O)(=O)c1cccc(NC(=O)/C=C/c2ccc([N+](=O)[O-])cc2)c1 do in these assays?
TDP1 inh: -2.6%; Six1-Eya2 blk: 6.3; TDP1 cell CPT: -1.9%; DT40 TDP1 no CPT: inconclusive; IL-1B inflam inh: 5.0; CtBP-E1A blk: -6.5

How did O=C(CSc1nnc(Cc2cccs2)n1CCc1ccccc1)N1CCCc2ccccc21 do in these assays?
TDP1 inh: 6.8%; Six1-Eya2 blk: -0.6; TDP1 cell CPT: inconclusive; DT40 TDP1 no CPT: inconclusive; IL-1B inflam inh: -20.1; CtBP-E1A blk: -5.9

What do the screens show for `CN(C)CCN(C(=O)c1cccs1)c1nc2cc3c(cc2s1)OCCO3`?
TDP1 inh: 6.4%; Six1-Eya2 blk: 0.0; TDP1 cell CPT: inconclusive; DT40 TDP1 no CPT: 23.1µM*; IL-1B inflam inh: -10.9; CtBP-E1A blk: 12.2

How did Cc1ccc(-c2c[n+](CC(=O)Nc3cc(=O)n(C)c(=O)n3C)c3n2CCC3)cc1 do in these assays?
TDP1 inh: 2.7%; Six1-Eya2 blk: 6.6; TDP1 cell CPT: inconclusive; DT40 TDP1 no CPT: 14.6µM*; IL-1B inflam inh: 0.0; CtBP-E1A blk: -7.0

What do the screens show for `O=C(NC1=NCCS1)c1ccc(Cl)c(Cl)c1`?
Six1-Eya2 blk: 3.4; TDP1 cell CPT: -0.7%; DT40 TDP1 no CPT: -0.5%; IL-1B inflam inh: 19.9; CtBP-E1A blk: -0.1

Results for Cc1cccc(C)c1-n1ncc(C(=O)NCc2ccc3c(c2)OCO3)c1C1CCN(C(=O)OC(C)(C)C)CC1 ?
TDP1 inh: 6.3%; TDP1 cell CPT: inconclusive; DT40 TDP1 no CPT: 14.6µM*

How did CCCOc1ccc(C2(C(=O)O)CCCC2)cc1 do in these assays?
TDP1 inh: -1.1%; Six1-Eya2 blk: 1.5; TDP1 cell CPT: -7.5%; DT40 TDP1 no CPT: -8.8%; IL-1B inflam inh: 4.8; CtBP-E1A blk: 5.1

Results for c1ccc(Cn2c(-c3ccccc3)nc3nc4ccccc4nc32)cc1 ?
TDP1 inh: -13.3%; Six1-Eya2 blk: 3.2; TDP1 cell CPT: 20.6µM*; DT40 TDP1 no CPT: 23.1µM*; IL-1B inflam inh: -1.7; CtBP-E1A blk: -1.9

What do the screens show for `CCOC(=O)c1oc2c(c1C)-c1nn(Cc3c(F)cccc3Cl)cc1CC2`?
TDP1 inh: 0.0%; TDP1 cell CPT: -0.5%; DT40 TDP1 no CPT: inconclusive

How did N#C/C(=C/c1ccc(OCc2ccccc2)cc1)C(=O)NC1CCCCC1 do in these assays?
TDP1 inh: 2.8%; Six1-Eya2 blk: 2.7; TDP1 cell CPT: 0.8%; DT40 TDP1 no CPT: -20.7%; IL-1B inflam inh: -8.9; CtBP-E1A blk: -1.0

How did COc1cc(C(=S)N2CCN(c3cccc(Cl)c3)CC2)ccc1O do in these assays?
TDP1 inh: 2.5%; Six1-Eya2 blk: -17.7; TDP1 cell CPT: 10.3µM*; DT40 TDP1 no CPT: 18.4µM*; IL-1B inflam inh: 10.2; CtBP-E1A blk: -9.6

Results for Oc1ccccc1C(=S)N1CCN(c2cccc(Cl)c2)CC1 ?
TDP1 inh: 2.5%; Six1-Eya2 blk: -12.2; TDP1 cell CPT: 23.1µM*; DT40 TDP1 no CPT: inconclusive; IL-1B inflam inh: -96.8*; CtBP-E1A blk: -10.0

Results for Cc1nc2nc(C)n(CCN3CCOCC3)c(=O)c2c(-c2cccc([N+](=O)[O-])c2)c1C(=O)CCCCCCCCCCN1CCC(c2ccccc2)(c2ccccc2)CC1 ?
Six1-Eya2 blk: inconclusive; TDP1 cell CPT: inconclusive; DT40 TDP1 no CPT: inconclusive; IL-1B inflam inh: -99.1*; CtBP-E1A blk: inconclusive

Results for CC(=O)N1c2ccc(S(=O)(=O)N3CCC(C(=O)N4CCN(c5cc(Cl)ccc5C)CC4)CC3)cc2CC1C (centres undefined) ?
TDP1 inh: 1.9%; Six1-Eya2 blk: -8.4; TDP1 cell CPT: 10.3µM*; DT40 TDP1 no CPT: 9.2µM*; IL-1B inflam inh: -15.7; CtBP-E1A blk: -8.3
